Among the test systems are HCT-15 colon; SNB-75 CNS; SNB-19 CNS; U251 CNS; PC-3 prostate; SK-MEL-5 melanoma; UACC-62 melanoma; LOX IMVI melanoma; SK-MEL-28 melanoma; SK-MEL-2 melanoma; EKVX NSCLC; UO-31 renal; TK-10 renal; ACHN renal; CAKI-1 renal; A498 renal; CCRF-CEM leukemia; MOLT-4 leukemia; SN12C renal; HT29 colon.
What all share (assay): NCI-60 one-dose screen, 48 h (100 = growth as untreated, 0 = no growth, -100 = all killed)
Common to all, as to details: 10 µM unless noted

About 83,000 compounds went through this panel and 20% of them were active in at least one assay; those are over-represented in the sample as a whole.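 Values shown are percent growth following 48 h exposure of cells in 96-well plates to a single concentration of compound; below 10 was considered active.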 A number with no mark means an inactive call. Activity calls are given as the source filed them.

As to `COC(=O)c1nc(-c2ccccc2)oc1S(=O)(=O)N1CCC(C(N)=O)CC1`, the growth was 42.8% in the assay on HCT-15 colon; 93.2% in the assay on SNB-75 CNS; 93.3% in the assay on SNB-19 CNS; 88.6% with U251 CNS; 62.7% with PC-3 prostate; 81.6% with SK-MEL-5 melanoma. Also, the growth in the assay with UACC-62 melanoma was 79.6%; in the assay on LOX IMVI melanoma it was 63.7%; in the assay with SK-MEL-28 melanoma it was 63.4%; in the assay with SK-MEL-2 melanoma, 91.2%; in the assay with EKVX NSCLC it was 69.7%; with UO-31 renal, 55.3%. For the same compound, the growth was 23.2% with TK-10 renal; 39.6% in the assay with ACHN renal; 49.5% in the assay on CAKI-1 renal; 87.4% in the assay on A498 renal; -3.72% (active) in the assay on CCRF-CEM leukemia; 1.95% (active) with MOLT-4 leukemia.
For `COc1cc2c(c(OC)c1OC)C(=O)N[C@@H]1[C@@H](O)[C@@H](O)[C@H](O)C[C@@H]21`, the growth is 104% with HCT-15 colon; 102% with SNB-75 CNS; 99% with SNB-19 CNS; 98.9% with U251 CNS; 96.5% in the assay on PC-3 prostate; 104% in the assay with SK-MEL-5 melanoma. Further, the growth in the assay on UACC-62 melanoma is 94.1%; in the assay with LOX IMVI melanoma, 97.7%; in the assay with SK-MEL-28 melanoma, 111%; in the assay with SK-MEL-2 melanoma, 117%; in the assay on EKVX NSCLC, 103%; in the assay with SN12C renal, 104%. Also, the growth in the assay on UO-31 renal was 87.1%; in the assay with TK-10 renal, 98.5%; in the assay on ACHN renal it was 99.7%; with CAKI-1 renal, 94.1%; in the assay on A498 renal, 112%; with CCRF-CEM leukemia it was 104%. Besides, the growth in the assay on MOLT-4 leukemia is 104%.
In the case of `C=C1C(=O)O[C@H]2[C@H]1CC/C(COC(=O)NCCCCCCCCNC(=O)OC/C1=C/CC[C@@]3(C)O[C@H]3[C@H]3OC(=O)C(=C)[C@@H]3CC1)=C\CC[C@@]1(C)O[C@@H]21`, the growth in the assay with HCT-15 colon is -83.9% (active); in the assay on HT29 colon, -67.1% (active); with SNB-75 CNS, -19.8% (active); in the assay on SNB-19 CNS it was 6.51% (active); in the assay with U251 CNS, -48.2% (active); with SK-MEL-5 melanoma, -85.3% (active). The growth was -78.2% (active) in the assay with LOX IMVI melanoma; -75.3% (active) in the assay with SK-MEL-28 melanoma; -57.5% (active) in the assay with SK-MEL-2 melanoma; -82.4% (active) with EKVX NSCLC; -68.7% (active) in the assay with SN12C renal; -92.4% (active) in the assay with UO-31 renal. Moreover, the growth is -97.9% (active) in the assay with TK-10 renal; -93.2% (active) in the assay on ACHN renal; -90.1% (active) in the assay on CAKI-1 renal; -88.7% (active) in the assay on A498 renal; -47.3% (active) with CCRF-CEM leukemia.
Consider `CN(C)Cc1ccc(C(=O)Nc2ccc3ncnc(Nc4ccc(Oc5cccc(F)c5)c(Cl)c4)c3c2)cc1`, for which the growth was -45.3% (active) with HCT-15 colon; 18.5% in the assay with SNB-75 CNS; -3.27% (active) in the assay with SNB-19 CNS; -28.1% (active) in the assay on U251 CNS; 3.54% (active) in the assay on PC-3 prostate; -82.6% (active) in the assay on SK-MEL-5 melanoma. Moreover, the growth in the assay on UACC-62 melanoma was -20.1% (active); with LOX IMVI melanoma, -96.2% (active); with SK-MEL-28 melanoma, -89.1% (active); in the assay on SK-MEL-2 melanoma, -27.1% (active); in the assay on EKVX NSCLC, 35.5%; in the assay on SN12C renal, 11.4%. For the same compound, the growth was 16% in the assay on UO-31 renal; 1.66% (active) with TK-10 renal; -85.8% (active) in the assay on ACHN renal; -42.2% (active) with CAKI-1 renal; 19.2% in the assay with A498 renal; -0.132% (active) with CCRF-CEM leukemia. The growth in the assay with MOLT-4 leukemia is -13.2% (active).
For `CCN(CC)CCNC(=O)c1ccc(-c2nc3ccc4[nH]ncc4c3c3c2CCCC3)cc1`, the growth with HCT-15 colon was 28.3%; in the assay on SNB-75 CNS it was 54.2%; in the assay on SNB-19 CNS, 85.4%; in the assay on U251 CNS, 54.9%; in the assay on PC-3 prostate, 57.2%; in the assay with SK-MEL-5 melanoma, 69.8%. Also, the growth in the assay on UACC-62 melanoma was 33.8%; in the assay on LOX IMVI melanoma it was 46%; with SK-MEL-28 melanoma it was 73.2%; in the assay with SK-MEL-2 melanoma, 60.5%; in the assay on EKVX NSCLC, 51%; in the assay on SN12C renal, 70.9%. The growth is 40.3% with UO-31 renal; 47.7% with TK-10 renal; 24.7% with ACHN renal; 9.09% (active) in the assay with CAKI-1 renal; 16.9% with A498 renal; 47% in the assay on CCRF-CEM leukemia. Besides, the growth with MOLT-4 leukemia was 50%.
Take `O=C(/C=C/c1ccc(Br)cc1)c1ccc(-n2cc(CN3CCN(c4cc5c(cc4F)c(=O)c(C(=O)O)cn5C4CC4)CC3)nn2)cc1`: the growth in the assay on HCT-15 colon was 95%; in the assay on SNB-75 CNS, 93.6%; in the assay on SNB-19 CNS, 86.9%; in the assay on U251 CNS, 71.2%; with PC-3 prostate, 82%; in the assay with SK-MEL-5 melanoma, 91.1%. Besides, the growth with UACC-62 melanoma is 83%; in the assay on LOX IMVI melanoma, 50.4%; with SK-MEL-28 melanoma, 107%; in the assay with SK-MEL-2 melanoma it was 97.2%; in the assay with EKVX NSCLC, 90.7%; in the assay on SN12C renal, 44.9%. Also, the growth with UO-31 renal is 65.7%; in the assay on TK-10 renal, 91.4%; with ACHN renal it was 93.7%; in the assay with CAKI-1 renal, 64.4%; in the assay with A498 renal, 57.4%; with CCRF-CEM leukemia, 56.3%. Besides, in the assay with MOLT-4 leukemia, the growth is 67.7%.
Consider `O=C(N/N=C/c1ccc(Cl)cc1Cl)c1ccc2nc(-c3ccc(Cl)cc3)[nH]c2c1`, for which the growth in the assay with HCT-15 colon is 4.69% (active); in the assay with SNB-75 CNS, 98.4%; in the assay with SNB-19 CNS, 4.35% (active); with U251 CNS, -15.2% (active); in the assay with PC-3 prostate, -24.9% (active); with SK-MEL-5 melanoma it was 36.2%. Besides, the growth with UACC-62 melanoma was 16.8%; in the assay with LOX IMVI melanoma, -55.9% (active); in the assay with SK-MEL-28 melanoma, -9.23% (active); in the assay with SK-MEL-2 melanoma, 38.9%; with EKVX NSCLC, 8.23% (active); with SN12C renal, -36.9% (active). For the same compound, the growth is 21.6% with UO-31 renal; -4.33% (active) in the assay with TK-10 renal; -20.2% (active) in the assay on ACHN renal; 61.2% in the assay on CAKI-1 renal; 56.2% in the assay on A498 renal; 15.5% in the assay on CCRF-CEM leukemia. Besides, in the assay with MOLT-4 leukemia, the growth is 4.45% (active).
Take `CN1CCN(C(=O)c2cc(-c3ccc4ncnc(N5CCc6cc(F)c(Cl)cc65)c4c3)cnc2N)CC1`: the growth was 5.57% (active) with HCT-15 colon; -35.3% (active) in the assay with SNB-75 CNS; 13% in the assay with SNB-19 CNS; 15.4% with U251 CNS; 1.89% (active) in the assay on PC-3 prostate; -97.1% (active) in the assay on SK-MEL-5 melanoma. Also, the growth is -41.4% (active) in the assay on LOX IMVI melanoma; -0.0571% (active) in the assay with SK-MEL-28 melanoma; -48% (active) in the assay on SK-MEL-2 melanoma; -10.2% (active) in the assay with EKVX NSCLC; 3.95% (active) in the assay on UO-31 renal; -14.2% (active) in the assay on TK-10 renal. The growth in the assay on ACHN renal was 5.3% (active); in the assay with CAKI-1 renal, -33.3% (active); in the assay with A498 renal, -69.2% (active); with CCRF-CEM leukemia, 7.93% (active).

The record behind these values is PubChem BioAssay (NCI).
